The nature of experiment [1]: qHTS for Inhibitors of the Functional Ribonucleoprotein Complex (vRNP) of Lassa (LASV) Arenavirus: LASV Primary Screen - GLuc reporter signal (AID 1347082; calls by dose curve; tested in HEK293 reporter line; note: nearly all actives have a fitted effect of over 60% in size; note: potency is the fitted concentration of half-maximal effect). Background: In qHTS, concentration-response curves come from the screen itself.
Experiment [2] in a line: qHTS for Inhibitors of the Functional Ribonucleoprotein Complex (vRNP) of Lassa (LASV) Arenavirus: Viability assay - alamar blue signal for LASV Primary Screen (AID 1347083; calls by dose curve; tested in HEK293 reporter line; note: nearly all actives have a fitted effect of over 80% in size; note: potency is the fitted concentration of half-maximal effect).
Experiment [3] in a line: Primary qHTS to identify inhibitors of SARS-CoV-2 cell entry (AID 1645846). Note: nearly all actives have a fitted effect of over 45% in size. The note with it: activity change, negative = inhibition: at 57.1 µM (top of the series) unless noted. The essentials:
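Using luciferase-reporting pseudoviruses carrying Wuhan-Hu-1 spike, the screen tracks entry into stably ACE2-expressing cells over 48 hr. Activity is expressed relative to spike particles versus particles lacking any fusion protein.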

Experiment [4] in a line: qHTS for Inhibitors of the Functional Ribonucleoprotein Complex (vRNP) of Lymphocytic Choriomeningitis Arenaviruses (LCMV): Viability assay - alamar blue signal for LCMV Primary Screen (AID 1347085; calls by dose curve; tested in HEK293 reporter line; note: nearly all actives have a fitted effect of over 80% in size; note: potency is the fitted concentration of half-maximal effect).
In experiment [5] the target is Estrogen receptor (Homo sapiens) (UniProt P03372). In words: qHTS assay for small molecule antagonists of estrogen receptor alpha signaling (AID 588513; active = well fitted curve in the direction sought with a large enough effect in the signal ratio, with a control signal flat, not every such curve was filed as active; the % refers to the signal ratio; note: % is set by controls: 0 for no effect and ±100 for the full control effect). The gist of the method:
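Antagonist-mode qHTS in ER-alpha-UAS-bla HEK 293 cells: compound titration, 0.5nM estradiol for 18 h, CCF4 fluorescence, Hill-derived IC50.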

Experiment [6] concerns the target Androgen receptor (Homo sapiens) (UniProt P10275). Put plainly: qHTS assay for small molecule agonists of androgen receptor signaling (AID 588515; active = well fitted curve in the direction sought with a large enough effect in the signal ratio, with a control signal flat; the % refers to the signal ratio; note: % is set by controls: 0 for no effect and ±100 for the full control effect). The note with it: AR-UAS-bla HEK293, beta-lactamase ratio, agonist 16 h; stronger effect = higher value. The gist of the method:
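Stimulation of an AR-responsive β-lactamase reporter in GripTite HEK293 cells was measured after 16 h compound exposure at 37 °C, via CCF4 fluorescence after 2 h RT. EC50 from Hill fits, normalized to R1881 at 30 nM.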

Experiment [7] shares this target. In words: qHTS assay for small molecule antagonists of androgen receptor signaling (AID 588516; active = well fitted curve in the direction sought with a large enough effect in the signal ratio, with a control signal flat, not every such curve was filed as active; the % refers to the signal ratio; note: % is set by controls: 0 for no effect and ±100 for the full control effect). The gist of the method:
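Compounds tested in titration against 10 nM R1881 in AR-responsive bla reporter HEK 293 cells; CCF4 fluorescence (460/530 nm) after 16 h exposure gave IC50 and efficacy.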

In experiment [8] the target is Bile acid receptor (Homo sapiens) (UniProt Q96RI1). In words: qHTS assay for small molecule antagonists of farnesoid X receptor signaling (AID 588526). Note: % is set by controls: 0 for no effect and ±100 for the full control effect. The essentials: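 Antagonist mode: titrated compounds tested against chenodeoxycholic acid stimulation (normalized to 50 uM CDCA and DMSO) in GeneBLAzer HEK293T cells for 16 h. Beta-lactamase read by CCF4 fluorescence; IC50 from Hill fits.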
Chain of Bile acid receptor (Homo sapiens) (Q96RI1 whole entry, looked up): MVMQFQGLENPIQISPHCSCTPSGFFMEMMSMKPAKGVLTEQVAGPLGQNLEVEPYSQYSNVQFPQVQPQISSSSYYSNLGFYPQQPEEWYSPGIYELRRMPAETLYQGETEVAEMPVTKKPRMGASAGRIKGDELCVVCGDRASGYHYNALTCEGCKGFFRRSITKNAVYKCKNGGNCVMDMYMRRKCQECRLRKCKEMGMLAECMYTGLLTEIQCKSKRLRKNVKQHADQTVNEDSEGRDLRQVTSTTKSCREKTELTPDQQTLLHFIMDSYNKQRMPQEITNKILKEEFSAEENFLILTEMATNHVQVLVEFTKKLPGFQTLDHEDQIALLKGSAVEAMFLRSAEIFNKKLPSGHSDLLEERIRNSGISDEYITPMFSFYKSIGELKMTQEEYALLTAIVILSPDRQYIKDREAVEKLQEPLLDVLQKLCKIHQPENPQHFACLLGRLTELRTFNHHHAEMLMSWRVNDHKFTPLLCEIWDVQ

Experiment [9] has the same target. In words: qHTS assay for small molecule agonists of farnesoid X receptor signaling (AID 588527).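 Note: 0% = vehicle basal and 100% = reference agonist.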 The note with it: HEK293T FXR-UAS-bla, beta-lactamase ratio, 16 h; activation: stronger effect = higher value. The essentials:
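Quantitative HTS used FXR-UAS-bla HEK293T cells with 16 h compound incubation at 37 C. EC50 values came from concentration-response curves normalized to chenodeoxycholic acid.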

The target of experiment [10] is Glucocorticoid receptor (Homo sapiens) (UniProt P04150). Put plainly: qHTS assay for small molecule agonists of glucocorticoid receptor signaling (AID 588532; active = well fitted curve in the direction sought with a large enough effect in the signal ratio, with a control signal flat; the % refers to the signal ratio;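 note: 100% = dexamethasone at 0.1 µM and 0% = DMSO only wells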). The note with it: HeLa MMTV-bla, beta-lactamase ratio, agonist, 18 h; stronger effect = higher value; percent of dexamethasone control, DMSO zero. The essentials:
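Cells were plated and rested 3-5 h at 37 C, compounds were added in titration and incubated 18 h, then CCF4 substrate was loaded for 2 h at RT before reading blue/green fluorescence. EC50 came from Hill-equation fitting.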

For experiment [11] the target is unchanged. In words: qHTS assay for small molecule antagonists of glucocorticoid receptor signaling (AID 588533; active = well fitted inhibition curve with a large enough effect in the signal ratio, with a control signal flat, not every such curve was filed as active; the % refers to the signal ratio). The gist of the method:
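Antagonist-mode qHTS: compound titrations added to GRE-bla HeLa cells, then dexamethasone 2 nM final; 18 h, 37 C. CCF4 FRET fluorescence normalized to dexamethasone and DMSO; IC50 from Hill fit.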

The target in experiment [12] is Peroxisome proliferator-activated receptor delta (Homo sapiens) (UniProt Q03181). In words: qHTS assay for small molecule agonists of peroxisome proliferator-activated receptor delta signaling (AID 588534).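 Note: 0% = DMSO basal wells and 100% = positive control agonist at 10 µM.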 The gist of the method: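 EC50 and efficacy values derive from Hill fits of a concentration series in a beta-lactamase reporter cell assay. Exposure is 18 hrs at 37 C, with CCF4 fluorescence as the readout.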
Chain of Peroxisome proliferator-activated receptor delta (Homo sapiens) (Q03181 whole entry, looked up): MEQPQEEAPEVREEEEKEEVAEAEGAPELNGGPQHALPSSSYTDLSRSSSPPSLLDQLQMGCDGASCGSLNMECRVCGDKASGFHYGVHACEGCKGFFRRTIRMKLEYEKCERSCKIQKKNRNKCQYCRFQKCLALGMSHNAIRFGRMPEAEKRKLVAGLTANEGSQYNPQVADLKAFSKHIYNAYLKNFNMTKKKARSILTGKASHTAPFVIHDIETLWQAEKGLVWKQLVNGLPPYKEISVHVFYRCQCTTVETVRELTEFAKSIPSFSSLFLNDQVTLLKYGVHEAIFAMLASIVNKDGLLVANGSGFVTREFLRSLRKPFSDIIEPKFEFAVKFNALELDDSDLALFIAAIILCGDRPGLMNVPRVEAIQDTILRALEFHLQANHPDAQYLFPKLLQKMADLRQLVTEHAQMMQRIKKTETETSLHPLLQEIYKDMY

Experiment [13] in a line: qHTS assay for small molecule antagonists of peroxisome proliferator-activated receptor delta signaling (AID 588535; active = well fitted inhibition curve with a large enough effect in the signal ratio, with a control signal flat, not every such curve was filed as active; the % refers to the signal ratio;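 for max response: cells co-treated with a PPAR-delta agonist as stimulator during compound exposure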). The note with it: HEK293T PPARd-UAS-bla, beta-lactamase FRET ratio, 18 h; 460 nm channel. The gist of the method:
(§1)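 Beta-lactamase reporter read-out (405 nm excitation, 460/530 nm emission) after CCF4 loading for 2 hrs at RT. HEK293T PPAR-delta-UAS-bla cells, 2% charcoal/dextran FBS, compounds for 18 hrs at 37 C. Hill fit gave IC50 and efficacy.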

Experiment [14] has as its target Peroxisome proliferator-activated receptor delta (Homo sapiens) (UniProt Q03181). Described as above. The gist of the method: as §1
In experiment [15] the target is Peroxisome proliferator-activated receptor gamma (Homo sapiens) (UniProt P37231). In words: qHTS assay for small molecule agonists of peroxisome proliferator-activated receptor gamma signaling (AID 588536; active = well fitted curve in the direction sought with a large enough effect in the signal ratio, with a control signal flat, not every such curve was filed as active; the % refers to the signal ratio). The gist of the method: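 Using GeneBLAzer HEK293 cells, response was quantified by CCF4 fluorescence and normalized between basal DMSO (0%) and rosiglitazone 2 uM (100%); curves yielded half-maximal stimulation concentration and efficacy.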
Chain of Peroxisome proliferator-activated receptor gamma (Homo sapiens) (P37231 whole entry, looked up): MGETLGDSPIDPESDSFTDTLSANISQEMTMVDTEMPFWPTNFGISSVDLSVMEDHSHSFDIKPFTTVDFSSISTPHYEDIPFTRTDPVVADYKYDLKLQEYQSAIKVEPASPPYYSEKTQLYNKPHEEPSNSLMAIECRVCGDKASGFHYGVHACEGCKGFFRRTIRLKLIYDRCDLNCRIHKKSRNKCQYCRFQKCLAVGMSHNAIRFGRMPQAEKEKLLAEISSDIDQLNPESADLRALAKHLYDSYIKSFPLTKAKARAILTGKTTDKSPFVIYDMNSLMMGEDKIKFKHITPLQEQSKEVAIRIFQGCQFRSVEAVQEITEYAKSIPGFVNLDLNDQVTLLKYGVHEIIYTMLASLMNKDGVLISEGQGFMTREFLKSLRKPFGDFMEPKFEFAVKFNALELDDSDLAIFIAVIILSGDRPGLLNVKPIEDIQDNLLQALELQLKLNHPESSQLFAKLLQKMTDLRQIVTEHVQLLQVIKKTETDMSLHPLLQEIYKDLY

The target is the same in experiment [16]. In words: qHTS assay for small molecule antagonists of peroxisome proliferator-activated receptor gamma signaling (AID 588537; active = well fitted inhibition curve with a large enough effect in the signal ratio, with a control signal flat, not every such curve was filed as active; the % refers to the signal ratio;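 note: reporter cells co-stimulated with 50 nM rosiglitazone agonist during compound treatment; % of control where 0% means no effect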). The gist of the method:
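Read-out: CCF4 fluorescence (ex 405, em 460/530 nm) after 2 h at RT. Cells were HEK293 carrying a UAS-bla reporter and treated 16 h at 37 C with compound plus rosiglitazone (50 nM final). Normalized to rosiglitazone and DMSO.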

Experiment [17] is described as follows: qHTS assay for small molecule agonists of retinoid X receptor alpha signaling (AID 588544). As to conditions: HEK293T RXRa-UAS-bla, beta-lactamase reporter, 18 h; 530 nm emission.
Experiment [18] deals with Retinoic acid receptor RXR-alpha (Homo sapiens) (UniProt P19793). Described as above.
Chain of Retinoic acid receptor RXR-alpha (Homo sapiens) (P19793 whole entry, looked up): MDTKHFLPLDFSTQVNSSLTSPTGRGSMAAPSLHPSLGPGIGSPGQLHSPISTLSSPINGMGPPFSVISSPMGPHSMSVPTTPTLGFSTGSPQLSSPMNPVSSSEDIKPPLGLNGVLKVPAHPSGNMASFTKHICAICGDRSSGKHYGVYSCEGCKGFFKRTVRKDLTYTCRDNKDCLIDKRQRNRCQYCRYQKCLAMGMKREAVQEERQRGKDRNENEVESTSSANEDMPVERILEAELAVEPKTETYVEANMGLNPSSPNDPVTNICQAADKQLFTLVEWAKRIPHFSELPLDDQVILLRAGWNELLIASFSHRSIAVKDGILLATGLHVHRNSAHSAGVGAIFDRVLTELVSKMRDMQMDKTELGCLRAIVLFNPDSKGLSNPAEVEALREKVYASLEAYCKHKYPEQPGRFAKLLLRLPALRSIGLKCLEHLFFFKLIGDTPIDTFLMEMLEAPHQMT
The target of experiment [19] is Thyroid hormone receptor beta (Homo sapiens) (UniProt P10828). Put plainly: qHTS assay for small molecule agonists of thyroid hormone receptor beta signaling (AID 588545).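 Note: 0% = DMSO only and 100% = 10 nM T3.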 The essentials: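 Compounds were tested as agonists in TR-UAS-bla-GripTite HEK 293 cells. After 18 hrs at 37 C, CCF4 substrate was added and fluorescence read after 2 hrs at room temperature.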
Chain of Thyroid hormone receptor beta (Homo sapiens) (P10828 whole entry, looked up): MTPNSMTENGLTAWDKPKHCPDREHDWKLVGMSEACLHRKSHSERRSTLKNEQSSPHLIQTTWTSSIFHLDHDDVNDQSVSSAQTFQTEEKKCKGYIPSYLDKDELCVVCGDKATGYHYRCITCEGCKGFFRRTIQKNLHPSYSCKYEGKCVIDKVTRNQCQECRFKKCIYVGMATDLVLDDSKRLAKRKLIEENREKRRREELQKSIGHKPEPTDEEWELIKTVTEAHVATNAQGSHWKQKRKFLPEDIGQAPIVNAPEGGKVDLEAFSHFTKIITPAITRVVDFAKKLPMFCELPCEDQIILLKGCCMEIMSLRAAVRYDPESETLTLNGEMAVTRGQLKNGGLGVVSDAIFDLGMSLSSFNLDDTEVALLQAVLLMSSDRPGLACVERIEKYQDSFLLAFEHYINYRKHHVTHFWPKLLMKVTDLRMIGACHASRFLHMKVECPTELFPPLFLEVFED

Experiment [20] in a line: qHTS assay for small molecule antagonists of retinoid X receptor alpha signaling (AID 588546; active = well fitted inhibition curve with a large enough effect in the signal ratio, with a control signal flat, not every such curve was filed as active; the % refers to the signal ratio). As to conditions: HEK293T RXRa-UAS-bla, beta-lactamase ratio, antagonist mode; measured here: W530 green channel, cytotoxicity proxy. The essentials: (§2)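 Beta-lactamase reporter inhibition, read as CCF4 fluorescence ratio (ex 405, em 460/530 nm) after 2 h at RT. HEK293T UAS-bla cells, 2500/well, were stimulated with 9-cis-RA at 500 or 100 nM final alongside test compound for 18 h at 37 C.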

For experiment [21], the target named is Retinoic acid receptor RXR-alpha (Homo sapiens) (UniProt P19793). Described as above. As to conditions: HEK293T RXRa-UAS-bla, beta-lactamase ratio, antagonist mode. The essentials:
as §2

Experiment [22] concerns the target Thyroid hormone receptor beta (Homo sapiens) (UniProt P10828). Put plainly: qHTS assay for small molecule antagonists of thyroid hormone receptor beta signaling (AID 588547; active = well fitted inhibition curve with a large enough effect in the signal ratio, with a control signal flat, not every such curve was filed as active; the % refers to the signal ratio). As to conditions: TR-UAS-bla HEK293, beta-lactamase ratio, antagonist mode, 18 h. The essentials:
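TR-UAS-bla GripTite HEK293 cells in 2% charcoal/dextran FBS medium; compounds 0.59 nM to 92 uM with T3 at 0.4nM final, 18 h at 37 C. Beta-lactamase read by CCF4 fluorescence (460/530 nm); Hill fits gave IC50 and efficacy.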

The nature of experiment [23]: qHTS assay for small molecule agonists of the antioxidant response element (ARE) signaling pathway (AID 651741; active = well fitted activation curve with a large enough effect in the signal ratio; the % refers to the signal ratio; note: % of control where 0% means no effect). The essentials:
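HepG2 ARE-bla reporter cells, 2,000/well; 5 h settle at 37 C/5% CO2; compound pin transfer (23 nL, DMSO); 16 h at 37 C; LiveBLAzer B/G FRET substrate, 2 h RT; fluorescence intensity read.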

The nature of experiment [24]: qHTS assay for small molecule activators of the nuclear factor-kappa B (NF-kB) signaling pathway (AID 651749; active = well fitted activation curve with a large enough effect in the signal ratio; the % refers to the signal ratio; note: % of control where 0% means no effect). The note with it: NF-kB-bla ME-180 cells, beta-lactamase FRET ratio, 16 h; activation: stronger effect = higher value. The essentials:
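NF-kB-bla ME-180 cells, 2,000/well; 23 nL compound or DMSO pinned; 16 hr, 37C/5% CO2; beta-lactamase FRET read-out.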

For experiment [25], the target named is Peroxisome proliferator-activated receptor alpha (Homo sapiens) (UniProt Q07869). In words: qHTS assay for small molecule agonists of the peroxisome proliferator-activated receptor alpha (PPARalpha) signaling pathway (AID 651778; active = well fitted curve in the direction sought with a large enough effect; an effect the other way counts as inactive or inconclusive; note: % of control where 0% means no effect). As to conditions: PathHunter PPARalpha complementation, chemiluminescence, 6 h; stronger effect = higher value. The gist of the method:
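Enzyme-fragment complementation assay in which ligand-bound PPARalpha translocates and forms an active enzyme that generates chemiluminescence. Cells were plated overnight, exposed to compound for 6 hr at 37 C, and then given detection reagent for 60 min at room temperature.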

The nature of experiment [26]: qHTS assay for small molecule agonists of the antioxidant response element (ARE) signaling pathway measured by Nrf2-dependant transcriptional activity (AID 720636; active = well fitted curve in the direction sought with a large enough effect in the repeat runs; an effect the other way counts as inactive or inconclusive;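 note: HepG2 cells with an ARE-driven luciferase reporter; % of control where 0% means no effect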). The essentials: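 Reporter gene assay, HepG2 ARE-luc: 16 hr compound, 37 C, 5% CO2; read-out luciferase luminescence.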
Experiment [27] in a line: qHTS assay for small molecule agonists of the antioxidant response element (ARE) signaling pathway measured by Nrf2-dependant transcriptional activity - cell viability counter screen (AID 720653; active = well fitted curve in the direction sought with a large enough effect in the repeat runs; an effect the other way counts as inactive or inconclusive; note: % is set by controls: 0 for no effect and ±100 for the full control effect). The note with it: ARE-bla HepG2 viability, CellTiter-Glo ATP luminescence, 16 h; max response: stronger effect = lower value. The gist of the method:
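ARE-bla HepG2 cells treated with compounds for 16 h at 37C; this counter screen measures viability as intracellular ATP by CellTiter-Glo luminescence after 30 min at room temperature.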

Experiment [28] is described as follows: qHTS assay for cell viability of HEK293 cells (AID 743288; active = well fitted curve in the direction sought with a large enough effect; an effect the other way counts as inactive or inconclusive; note: % is set by controls: 0 for no effect and ±100 for the full control effect; nearly all actives have a fitted effect of over 50% in size). As to conditions: ATP luminescence (CellTiter-Glo), 18 h; max response: stronger effect = lower value. The essentials:
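HEK293, 18 h, 37 C, ATP luminescence. Cells at 2,000/well were allowed at least 5 h to settle before dosing; CellTiter-Glo developed 30 min at RT.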

The nature of experiment [29]: qHTS assay for cell viability of the p53RE-bla HCT-116 cell line (AID 743292; active = well fitted curve in the direction sought with a large enough effect; an effect the other way counts as inactive or inconclusive; note: % is set by controls: 0 for no effect and ±100 for the full control effect; nearly all actives have a fitted effect of over 55% in size). The essentials:
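Readout: CellTiter-Glo luminescence after 30 min RT. Treatment: compounds in DMSO, 16 h, 37 C. Cells: CellSensor p53RE-bla HCT-116, 4,000/well, preincubated 5 h.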

Experiment [30] addresses Nuclear receptor subfamily 1 group I member 2 (Rattus norvegicus) (UniProt Q9R1A7). Put plainly: qHTS assay for small molecule activators of the rat pregnane X receptor (rPXR) signaling pathway (AID 651751; call rule not given here; note: 0% is about no effect). The note with it: rPXR reporter cells, luciferase (One-Glo), 24 h.
Experiment [31] in a line: qHTS assay for small molecule activators of the human pregnane X receptor (PXR) signaling pathway (AID 720659; call rule not given here; note: 0% is about no effect).

Records with an inconclusive call do not appear. Activity calls are given as the source filed them. Unless noted, calls come from the whole dose curve.

Chain of Glucocorticoid receptor (Homo sapiens) (P04150 whole entry, looked up): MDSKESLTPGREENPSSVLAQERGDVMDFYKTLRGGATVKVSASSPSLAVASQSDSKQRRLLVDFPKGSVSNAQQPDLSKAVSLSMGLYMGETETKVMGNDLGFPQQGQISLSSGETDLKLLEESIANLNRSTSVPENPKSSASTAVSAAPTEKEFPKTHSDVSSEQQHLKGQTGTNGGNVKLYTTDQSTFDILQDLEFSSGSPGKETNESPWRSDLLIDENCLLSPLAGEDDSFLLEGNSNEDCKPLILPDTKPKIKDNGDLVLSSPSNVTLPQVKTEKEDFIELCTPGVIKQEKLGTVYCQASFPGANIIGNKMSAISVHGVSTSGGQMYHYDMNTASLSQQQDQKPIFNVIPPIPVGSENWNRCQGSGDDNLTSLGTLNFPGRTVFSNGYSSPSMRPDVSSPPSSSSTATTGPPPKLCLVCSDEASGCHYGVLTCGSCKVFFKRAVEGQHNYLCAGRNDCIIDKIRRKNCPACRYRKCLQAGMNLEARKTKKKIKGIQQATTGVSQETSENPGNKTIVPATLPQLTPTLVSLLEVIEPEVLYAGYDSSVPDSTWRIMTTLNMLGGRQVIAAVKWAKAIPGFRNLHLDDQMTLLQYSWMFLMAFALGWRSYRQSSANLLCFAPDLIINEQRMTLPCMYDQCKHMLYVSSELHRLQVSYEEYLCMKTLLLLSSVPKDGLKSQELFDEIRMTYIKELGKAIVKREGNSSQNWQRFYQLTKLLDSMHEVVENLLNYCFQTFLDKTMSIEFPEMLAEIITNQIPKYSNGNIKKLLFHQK
Chain of Androgen receptor (Homo sapiens) (P10275 whole entry, looked up): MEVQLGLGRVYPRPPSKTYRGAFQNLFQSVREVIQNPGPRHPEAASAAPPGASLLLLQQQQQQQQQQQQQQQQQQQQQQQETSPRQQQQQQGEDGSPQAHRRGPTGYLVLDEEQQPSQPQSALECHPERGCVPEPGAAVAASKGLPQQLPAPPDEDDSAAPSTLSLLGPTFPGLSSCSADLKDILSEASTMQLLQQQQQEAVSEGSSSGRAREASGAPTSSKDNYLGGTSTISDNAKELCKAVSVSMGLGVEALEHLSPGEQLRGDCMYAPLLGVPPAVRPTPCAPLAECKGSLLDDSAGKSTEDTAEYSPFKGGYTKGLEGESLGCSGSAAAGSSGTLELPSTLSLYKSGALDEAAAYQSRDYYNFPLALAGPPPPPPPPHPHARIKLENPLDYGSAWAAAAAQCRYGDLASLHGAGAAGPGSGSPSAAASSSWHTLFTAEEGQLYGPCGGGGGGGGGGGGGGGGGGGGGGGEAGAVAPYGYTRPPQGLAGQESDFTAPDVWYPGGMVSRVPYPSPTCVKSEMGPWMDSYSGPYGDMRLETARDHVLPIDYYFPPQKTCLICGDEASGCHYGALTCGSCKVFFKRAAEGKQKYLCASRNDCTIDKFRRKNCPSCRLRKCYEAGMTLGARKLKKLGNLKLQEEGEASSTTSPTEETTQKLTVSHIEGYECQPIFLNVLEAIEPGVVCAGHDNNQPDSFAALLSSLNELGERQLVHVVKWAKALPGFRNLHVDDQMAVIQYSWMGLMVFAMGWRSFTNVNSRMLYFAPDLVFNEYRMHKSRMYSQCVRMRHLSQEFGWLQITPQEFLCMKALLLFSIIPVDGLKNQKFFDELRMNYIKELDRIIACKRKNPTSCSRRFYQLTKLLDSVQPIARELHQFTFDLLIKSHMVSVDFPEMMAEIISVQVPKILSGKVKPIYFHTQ
Chain of Estrogen receptor (Homo sapiens) (P03372 whole entry, looked up): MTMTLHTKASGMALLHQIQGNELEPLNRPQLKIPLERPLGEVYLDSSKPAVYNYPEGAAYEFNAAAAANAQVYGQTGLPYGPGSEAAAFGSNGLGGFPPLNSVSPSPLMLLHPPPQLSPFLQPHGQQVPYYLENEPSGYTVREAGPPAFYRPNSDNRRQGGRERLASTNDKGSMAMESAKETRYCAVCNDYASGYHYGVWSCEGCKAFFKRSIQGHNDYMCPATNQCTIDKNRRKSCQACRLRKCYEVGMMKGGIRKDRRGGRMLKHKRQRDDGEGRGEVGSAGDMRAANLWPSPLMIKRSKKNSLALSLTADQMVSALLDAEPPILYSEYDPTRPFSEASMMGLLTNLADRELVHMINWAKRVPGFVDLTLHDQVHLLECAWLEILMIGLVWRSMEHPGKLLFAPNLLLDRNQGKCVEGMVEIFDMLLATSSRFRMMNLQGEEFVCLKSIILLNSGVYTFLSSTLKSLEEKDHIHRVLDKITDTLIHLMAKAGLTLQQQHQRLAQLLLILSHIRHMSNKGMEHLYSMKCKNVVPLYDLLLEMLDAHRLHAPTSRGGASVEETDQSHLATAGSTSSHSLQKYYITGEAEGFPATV

For `N#CNC(=NCCCCCCOc1ccc(Cl)cc1)Nc1ccncc1`, the Potency in experiment [1] is 34.3 nM (active); in [2] it was 9.7 nM (active). Further, the activity change, negative = inhibition in experiment [3] is -97%.

For `OC1c2ccccc2N=C2CCCN21` (stereo unspecified), the Potency entry in [1] and in experiment [4] was “inactive” each time.

On to `NS(=O)(=O)OC[C@@H]1C[C@@H](n2ccc3c(N[C@H]4CCc5ccccc54)ncnc32)C[C@H]1O`, for which the Potency result in experiment [1] is “inactive”. The Potency in [4] was 13700 nM (active).

For the molecule `CCCCOP(=O)(O)OCCCC`, the Potency result in experiment [5], in experiment [8], in [11], in experiment [12], in [16] and in experiment [19] was “inactive” each time. Moreover, the Potency result in [23], in experiment [26], in experiment [1] and in experiment [2] was “inactive” each time. In addition, the activation was -1.97% (inactive) in [6], 1.99% (inactive) in experiment [9], -1.37% (inactive) in experiment [10] and 1.33% (inactive) in experiment [24]. Besides, the molecule was classed as inactive in [7], in experiment [14], in experiment [15], in experiment [18], in [29] and in experiment [31]. Moreover, the max response in [13] is 24.1%; in experiment [17] it was -20.1%; in experiment [20] it was -2.61%; in [21], -17.7% (inactive); in experiment [25] it was -1.16% (inactive); in [27] it was -8.15% (inactive). The max response was -9.76% (inactive) in [28] and 5.92% (inactive) in [30]. For the same molecule, the activity change % (negative = inhibition) in experiment [22] is 3.56% (inactive).

Source of the values: PubChem BioAssay (NCATS).
